# Rows were chosen to be rich in hits. Some 2.2% of all compounds tested hit in one or more screens of this group.
# TMEM16A inh: blocks the mouse calcium-activated chloride channel TMEM16A | Q8BHY3 | HEK293 TMEM16A/YFP iodide influx fluorescence, ionomycin | normalized B-score (activity score, 25-100; higher = stronger inhibition) at 10 µM | 1.2% of 310,000 active | AID 588511;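 active = ratio plate-corrected score three or more library SD toward inhibition, starting fluorescence score within five deviations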;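 note: score derived from kinetic fluorescence span divided by baseline fluorescence per well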
# Target sequence (Q8BHY3 whole entry, looked up): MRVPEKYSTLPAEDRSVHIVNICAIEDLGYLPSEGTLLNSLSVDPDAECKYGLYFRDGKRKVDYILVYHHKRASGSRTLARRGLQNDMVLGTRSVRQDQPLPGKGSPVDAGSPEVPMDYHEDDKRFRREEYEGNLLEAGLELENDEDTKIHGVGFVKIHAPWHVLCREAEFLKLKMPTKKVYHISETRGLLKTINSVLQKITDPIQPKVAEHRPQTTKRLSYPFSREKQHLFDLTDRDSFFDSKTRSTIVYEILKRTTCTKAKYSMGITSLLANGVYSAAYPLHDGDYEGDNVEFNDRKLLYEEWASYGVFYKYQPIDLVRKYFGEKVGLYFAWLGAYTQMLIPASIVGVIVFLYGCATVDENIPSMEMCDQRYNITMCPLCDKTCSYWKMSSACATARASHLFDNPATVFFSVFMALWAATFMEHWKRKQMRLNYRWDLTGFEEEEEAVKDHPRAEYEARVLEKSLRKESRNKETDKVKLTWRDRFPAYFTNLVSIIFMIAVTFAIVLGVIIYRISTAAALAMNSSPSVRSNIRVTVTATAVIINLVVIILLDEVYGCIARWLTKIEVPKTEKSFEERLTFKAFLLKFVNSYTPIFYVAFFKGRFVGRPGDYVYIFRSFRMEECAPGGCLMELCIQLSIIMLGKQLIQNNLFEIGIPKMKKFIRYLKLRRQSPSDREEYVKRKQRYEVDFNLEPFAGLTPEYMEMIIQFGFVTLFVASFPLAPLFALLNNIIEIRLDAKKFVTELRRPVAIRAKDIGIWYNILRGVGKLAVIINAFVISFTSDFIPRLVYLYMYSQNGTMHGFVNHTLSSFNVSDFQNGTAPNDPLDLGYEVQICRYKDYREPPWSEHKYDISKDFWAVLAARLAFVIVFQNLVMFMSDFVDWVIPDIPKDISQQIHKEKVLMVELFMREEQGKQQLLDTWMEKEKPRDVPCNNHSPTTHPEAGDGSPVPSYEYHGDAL
# M1 PAM parental: nonselective activator or artifact in parental CHO-K1 calcium assay; ATP EC20, Fluo-8 calcium fluorescence; 0% at ATP EC20, 100% at ATP max; activation, % at 3 µM; 0.02% of 360,000 active; AID 602247;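 active = activation above the run cutoff, the mean activation of all test compounds plus 3 SD, cut at about 40% in these data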;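 note: peak over basal fluorescence ratio in a 140 s read after ATP addition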
# TMEM16A act: mouse TMEM16A channel activation, primary screen. 0.3% of 340,000 active. HEK293 TMEM16A/YFP-H148Q/I152L, iodide quench fluorescence; hits give low values. Q8BHY3. B-score at 10 µM;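 active = fluorescence-ratio B-score plate-corrected deviation score at least 3 library SD below zero, with starting fluorescence score within 5 deviations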;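 note: channel opened by trigger with iodide after compound preincubation; score built on the fluorescence ratio of max minus min over baseline; more negative score means more quench and so TMEM16A activation or potentiation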
# NTR1 ag: NTR1 (human) agonism; NTR1-U2OS beta-arrestin-GFP spot imaging, agonist mode; activation, % at 20 µM; 0.17% of 330,000 active; AID 493036;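 active = activation at or above 40% of the spot to cytoplasm intensity ratio, with at least 20 cells analyzed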;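 note: 0% = DMSO without peptide and 100% = 100 nM NTR1 peptide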
# M1 ag parental: counter-screen for M1 agonists: effect in parental CHO-K1 cells; Fluo-8 calcium fluorescence; scaled to maximal ATP response, vehicle zero; activation, % at 3 µM; 0.48% of 360,000 active; AID 602248; in the data active = activation above about 15%;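 note: untransfected CHO-K1 host cells lacking M1 receptor as counterscreen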
# CHO-K1 Ca antag: nonselective inhibitor or artifact in parental CHO-K1 cells. ATP-induced calcium, Fluo-8 fluorescence. inhibition, % at 3 µM. 0.6% of 360,000 active;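 active = inhibition above a per-plate cutoff, the plate's mean sample inhibition plus 3 SD, cut at about 24% in these data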;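 note: 0% = DMSO plus EC80 ATP and 100% = DMSO alone without ATP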
# An asterisk follows results filed as active; i = inactive; / = not tested or not shown.
SMILES,TMEM16A inh,M1 PAM parental,TMEM16A act,NTR1 ag,M1 ag parental,CHO-K1 Ca antag
Cc1ccccc1N1C(=O)c2cccc3c(N(C)CCO)ccc(c23)C1=O,i,3,i,-1,17*,7
CCn1c(SCC(=O)Nc2ccc3c(c2)OCO3)nc2c(c1=O)SC(C)C2 (stereo unspecified),i,9,i,0,0,0
CN1OC[C@@H]2CN(C(=O)C(C)(C)C)[C@H](c3ccc(-c4cccnc4)cc3)C[C@@H]21,/,-9,/,/,0,30*
CC(C)(C)C(=O)Nc1nc(-c2ccccc2)ns1,i,4,i,2,5,1
NS(=O)(=O)c1ccc(NC(=O)CN2CCCC2)cc1,i,7,i,2,0,-6
CN(C(=O)c1ccc(NC(=O)Cc2ccccc2)cc1)c1ccccc1,i,-12,i,0,3,3
O=C(O)CC1=C(O)C(=O)N(c2ccccc2)C1c1ccccc1 (stereo unspecified),i,17,i,1,0,1
O=C(NC1CCCCCC1)c1cccc(N2CCCC2=O)c1,i,-6,i,-1,0,32*
Cn1c(O)c(/C=N/NC(=O)c2cc3ccccc3cc2O)c2ccccc21,i,14,i,1,7,-6
O=[N+]([O-])c1ccc(/C=C/C2=NN(c3ccccc3)C(c3ccco3)C2)o1 (stereo unspecified),/,-4,i,/,38*,39*
CCOC(=O)C1=CCN(S(=O)(=O)c2ccc(C)cc2)C1c1ccc(CC)cc1 (stereo unspecified),/,-5,/,/,0,8
O=C(c1ccccc1)c1nn(-c2ccc(Cl)cc2)c(=O)cc1C(F)(F)F,i,5,i,2,19*,6
CC[C@H](C)[C@@H](C(=O)NCCCCCCCCCCC(=O)N1CCN(C(=O)OC(C)(C)C)CC1)n1cc(CCCCCNC(=O)OC(C)(C)C)nn1,25*,10,i,1,6,-7
CCCCCCCCCn1c2c(c(=N)c3c1CCC3)CCC2,100*,11,i,36,5,18
CN(C)CCN1CCN(C2CN(Cc3ccc(F)cc3)S(=O)(=O)C2)CC1 (stereo unspecified),/,-8,/,/,0,18
COc1ccc(-c2csc(NC(=O)c3ccc(OCC(=O)N4CCOCC4)c(OC)c3)n2)cc1,100*,17,i,12,9,2
CC(CSC(=O)c1ccccc1)C(=O)N1c2ccccc2CC1C(=O)O (stereo unspecified),/,7,/,/,0,2
CCn1c(SCC(=O)c2ccc(NS(=O)(=O)c3ccccc3)cc2)nnc1-c1cccs1,i,-5,i,2,0,24*
CC(CC(=O)c1ccc(F)cc1)N1CCN(c2ccccc2)CC1 (stereo unspecified),/,-1,i,/,1,-11
CCc1ccc(NC(=O)CSc2nc(=O)n3cc(C)ccc3n2)cc1,i,-8,i,1,0,43*
COc1ccc(CNC(=O)CC[C@H]2O[C@@H](n3ccc(=O)[nH]c3=O)[C@H](O)[C@@H]2O)cc1,/,9,/,/,2,-6
COc1ccccc1S(=O)(=O)N(C)C[C@H]1Oc2ncc(Br)cc2C(=O)N([C@H](C)CO)C[C@H]1C,/,29,/,/,1,-9
COc1ccc(C(C)C)cc1-c1cccc2nncn12,/,0,/,/,3,11
COc1cc(Cl)c(CNC[C@H]2O[C@@H](n3cnc4c(=O)[nH]c(N)nc43)[C@H](O)[C@@H]2O)c(Cl)c1O,/,-10,/,/,0,7
CCOc1ccc(/C=C2\SC(=S)NC2=O)cc1OC,i,15,i,0,5,-5
SMILES,TMEM16A inh,M1 PAM parental,TMEM16A act,NTR1 ag,M1 ag parental,CHO-K1 Ca antag
COc1ccc(-c2cc(-c3ccccc3)c(C#N)c(S(C)=O)n2)cc1 (stereo unspecified),i,-3,-8.1*,9,2,1
Cc1ccc(C2=CC(=O)CC(C)(C)C2)cc1,/,16,i,2,0,-22
Cc1ccc(Cn2c(=N)n(CC(=O)c3ccccc3)c3ccccc32)cc1,25*,-10,i,1,-1,21
COc1ccc(C(=O)C2CCCN(C(=O)c3cccnc3OC)C2)c(C)c1 (stereo unspecified),i,30,i,0,0,-6
CC1=C(C(=O)N2CCOCC2)C(c2ccc(C)cc2)NC(=S)N1 (stereo unspecified),i,11,i,0,1,1
Fc1ccc(NC(=S)NCCc2ccc(Cl)cc2)cc1,i,11,i,1,7,5
Cc1cc(C)cc(-n2cccc2/C=C2/C(=N)N3C(=NC2=O)SN=C3S(C)(=O)=O)c1,100*,3,i,-1,2,3
C/C(=N\NC1=NCCN1)c1ccc(N)c([N+](=O)[O-])c1,i,12,i,0,0,-6
Cc1cc(Cl)ccc1OCC(=O)Nc1ccncc1,25*,-17,i,0,10,23
COc1cc(/C=C/C(O)=C/C(=O)/C=C/c2ccc(O)cc2)ccc1O,/,-10,i,0,17*,19
COc1ccc(CCNc2nc(C)nc3c2oc2ccccc23)cc1OC,i,-1,i,4,13,16
CCCc1ncc(C(=O)c2ccc(OC)cc2)n1C,i,15,i,-1,19*,6
CCCCOc1ccc(-c2cc(C(=O)NNC(=S)NCC)c3ccccc3n2)cc1,100*,-11,i,12,0,11
CCCCC(=O)NC(=S)NNC(=O)c1ccc(OC)cc1,i,-2,i,-1,31*,0
OCC[C@@H]1C[C@@H](O)[C@H](O)[C@]2(CCc3ccccc3O2)O1,i,6,i,-3,0,-2
Cc1ccc(/C=C2\SC(=S)N(CCC(=O)N3CCCCC3)C2=O)cc1,i,0,i,0,0,-10
Cc1ccc(CC2(C)C(=O)Nc3c(Cl)cccc32)cc1 (stereo unspecified),/,13,/,/,0,-11
O=C(OCn1nnc2ccccc2c1=O)c1ccc(S(=O)(=O)N2CCOCC2)cc1,i,17,i,-1,2,-8
N#C/C(=C\c1ccc(O)c([N+](=O)[O-])c1)c1nc2ccccc2s1,/,-10,i,/,14,29*
O=C(CCNNC(=O)c1ccncc1)NCc1ccccc1,i,11,-14*,1,0,3
CCOc1ccc(/C=N/Nc2ccc(C(F)(F)F)cc2[N+](=O)[O-])cc1O,i,-11,i,6,18*,10
O=C(CC(=O)N/N=C/c1ccccc1)NCc1ccccc1,i,3,i,-1,17*,16
